This passage reports AC50 and outcome results from PubChem BioAssay (EPA / NIEHS).

Experiment [1] in a line: Tanguay_ZF_120hpf_JAW_legacy: (Legacy) Oregon State University Tanguay Lab 120 Hour Post-fertilization zebrafish Assay for Jaw Malformation (AID 2283638).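 For AC50: active means more embryos with jaw malformation than DMSO controls.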 The gist of the method:
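Static waterborne exposure of dechorionated wild-type (Tropical 5D) zebrafish from 6 to 120 hpf at 28C, 0.64% DMSO vehicle; 5uM trimethyltin chloride served as positive control. Jaw morphology recorded as binary at 120 hpf.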

The nature of experiment [2]: Tanguay_ZF_120hpf_OTIC_legacy: (Legacy) Oregon State University Tanguay Lab 120 Hour Post-fertilization zebrafish Assay for Otic Vesicle Malformation (AID 2283639). In a few lines:
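Otic vesicle malformation is read as a yes/no morphology call at 120 hpf. Exposure is static at 28C with 0.64% (vol/vol) DMSO; embryos that die are excluded from non-mortality endpoints.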

Experiment [3] in a line: Tanguay_ZF_120hpf_PE_legacy: (Legacy) Oregon State University Tanguay Lab 120 Hour Post-fertilization zebrafish Assay for Pericardial Edema (AID 2283640).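 For AC50: potency for increased incidence of pericardial edema versus DMSO baseline.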 In a few lines:
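Read-out is the presence or absence of pericardial edema at 120 hpf under brightfield, with gain of signal fitted against DMSO controls. Larvae (5D wild-type) were statically exposed at 28C with 0.64% final DMSO.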

Experiment [4] in a line: Tanguay_ZF_120hpf_BRAI_legacy: (Legacy) Oregon State University Tanguay Lab 120 Hour Post-fertilization zebrafish Assay for Brain Malformation (AID 2283641). In a few lines: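 Brain malformation in Tropical 5D zebrafish was recorded as a binary endpoint after static compound exposure from early development to 120 hpf at 28C. Activity was analysed against DMSO as negative control.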

Experiment [5] in a line: Tanguay_ZF_120hpf_SOMI_legacy: (Legacy) Oregon State University Tanguay Lab 120 Hour Post-fertilization zebrafish Assay for Somite Malformation (AID 2283647). In a few lines:
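5D WT zebrafish; chorion removed 4 hpf; 1 embryo/well from 6 hpf; static exposure to 120 hpf, 28C, 0.64% DMSO final. Endpoint: somite malformation, binary, brightfield. Mortality excluded.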

Experiment [6] is described as follows: Tanguay_ZF_120hpf_PFIN_legacy: (Legacy) Oregon State University Tanguay Lab 120 Hour Post-fertilization zebrafish Assay for Pectoral Fin Malformation (AID 2283648).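 Note: each larva judged yes or no for fin defect by brightfield with dead larvae skipped.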 The gist of the method:
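5D WT zebrafish; pronase dechorionation 4 hpf; 1 embryo/well at 6 hpf; static exposure to 120 hpf, 28C, sealed, foil-covered; final DMSO 0.64% v/v; 5 uM trimethyltin chloride positive control; fin defect scored yes/no.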

Experiment [7] can be described thus: Tanguay_ZF_120hpf_CFIN_legacy: (Legacy) Oregon State University Tanguay Lab 120 Hour Post-fertilization zebrafish Assay for Caudal Fin Malformation (AID 2283649). In a few lines: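 Embryos were collected from Tropical 5D wild-type adults and dechorionated at 4 hpf. At 6 hpf each was exposed, one per well, at 0.64% DMSO and 28C. At 120 hpf fin morphology was scored; dead embryos were excluded.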

The nature of experiment [8]: Tanguay_ZF_120hpf_SWIM_legacy: (Legacy) Oregon State University Tanguay Lab 120 Hour Post-fertilization zebrafish Assay for Swim Bladder Malformation (AID 2283654).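 Note: swim bladder malformation in each larva scored yes or no under brightfield.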 The gist of the method: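 Embryos lacking chorions were exposed individually and statically to test chemical from 6 to 120 hpf at 28C, with 0.64% DMSO as vehicle. At 120 hpf, swim bladder malformation was recorded as present or absent by brightfield microscopy.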

A short description of experiment [9]: Tanguay_ZF_120hpf_TRUN_legacy: (Legacy) Oregon State University Tanguay Lab 120 Hour Post-fertilization zebrafish Assay for Truncated Body (AID 2283655). The gist of the method: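 5D wild-type larvae; pronase dechorionation; static exposure 6→120 hpf, 28C; DMSO 0.64% final; 5uM trimethyltin chloride positive control. Readout: presence/absence of truncated body, analyzed relative to DMSO.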

A short description of experiment [10]: Tanguay_ZF_120hpf_NC_legacy: (Legacy) Oregon State University Tanguay Lab 120 Hour Post-fertilization zebrafish Assay for Notochord and Tail Malformation (AID 2283656). In a few lines: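 Dechorionated 5D zebrafish, 1/well from 6 hpf; static exposure to 120 hpf, 28C, sealed, dark; final DMSO 0.64% v/v. NC scored binary (present/absent); dead embryos not scored. Fit vs DMSO baseline, gain direction.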

The test system of experiment [11] is Thyroperoxidase (TPO), gene 54314. As to the kind of experiment: CCTE_Simmons_AUR_rTPO: CCTE's Amplex UltraRed Assay for Thyroperoxidase (TPO) Inhibition, Simmons Lab (AID 2283662).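 Note: potency for loss of signal meaning inhibition of peroxidase activity.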 In a few lines:
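Endpoint is decreased Amplex UltraRed fluorescence after a 30-min, 37C reaction of rat thyroid microsomes with 300 uM H2O2. Eight test concentrations (5 nM–87.5 uM final) in 0.5% DMSO, three biological replicates each.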

Experiment [12] in a line: CCTE_Simmons_CellTiterGLO_HEK293T: Viability Assessment in CCTE's Assays for Thyroperoxidase (TPO) Inhibition, Simmons Lab (AID 2283665).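 For AC50: cells exposed to compound for 24 h before readout; actives reduce ATP signal below DMSO vehicle meaning cytotoxicity.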 The gist of the method:
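Cytotoxicity counter-screen: human HEK293T cells in low-serum (1% FBS) medium receive test chemical, 5 nM to 87.5 uM final, for 24 h; ATP is quantified by luciferase luminescence.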

Experiment [13] in a line: Tanguay_ZF_120hpf_TR_legacy: (Legacy) Oregon State University Tanguay Lab 120 Hour Post-fertilization zebrafish Assay for Touch Response (AID 2283667). In a few lines: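 5D WT embryos; static exposure to 120 hpf, 28C, sealed/dark; DMSO 0.64% v/v final. TR scored present/absent; dead embryos excluded. Pos ctrl 5uM trimethyltin chloride.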
Experiment [14] in a line: Tanguay_ZF_120hpf_PIG_legacy: (Legacy) Oregon State University Tanguay Lab 120 Hour Post-fertilization zebrafish Assay for Pigmentation Malformation (AID 2283650). In a few lines: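 Pronase dechorionation at 4 hpf; embryos plated at 6 hpf, one per well; static exposure, sealed and foil-covered, 28C, to 120 hpf; pigmentation read by brightfield, binary; DMSO 0.64% baseline, 5uM trimethyltin chloride positive control.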

Experiment [15] in a line: Tanguay_ZF_120hpf_CIRC_legacy: (Legacy) Oregon State University Tanguay Lab 120 Hour Post-fertilization zebrafish Assay for Circulatory Malformation (AID 2283651). The gist of the method:
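Using wild-type Tropical 5D zebrafish, we exposed dechorionated embryos from 6 to 120 hpf in embryo medium with 0.64% DMSO. Circulatory defects were scored as present or absent; 5uM trimethyltin chloride served as positive control.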

Results filed as inconclusive are left out. The source made the active and inactive calls. Rule for the calls: active = hit-call score of the fitted dose curve at least 0.9, where 1 is the maximum; inconclusive = response in the unintended direction; inactive = score below 0.9.

The AC50 is the midpoint of the concentration-response curve, whichever way the signal moves. With `COc1cc(C(=O)NC2CCN(C)CC2)ccc1Nc1ncc2c(n1)N(C1CCCC1)CC(F)(F)C(=O)N2C`, the concentration at half-maximal activity (AC50) in experiment [1] is 34.6 µM (active); in [3], 35.6 µM (active); in [4], 12.3 µM (active); in experiment [9], 31 µM (active); in experiment [10] it was 33 µM (active); in experiment [11], 40.7 µM (active). Besides, the AC50 in experiment [12] was 15.3 µM (active); in [13], 36.1 µM (active). For the same compound, the outcome in experiment [2], in experiment [5], in experiment [6], in [7] and in experiment [8] was inactive.
With `Cc1ncc(CO)c(CO)c1O`, the compound was classed as inactive in [1], in experiment [2], in experiment [3], in [4], in experiment [5] and in experiment [6]. The outcome in experiment [7], in experiment [14], in experiment [15], in [8], in experiment [9] and in experiment [10] was inactive. The outcome in [13] was inactive.
In the case of `Clc1cc(Cl)c2c(c1)N=C1CCCCCN1C2`, the compound was classed as inactive in [1], in [2], in [4], in experiment [5], in experiment [6] and in experiment [7]. Moreover, the result in experiment [14], in [8] and in experiment [10] was inactive. In addition, the results for the concentration at half-maximal activity (AC50) in experiment [3] and in [13] were 24.9 µM (active) and 15.7 µM (active), respectively.
As for `CN(C[C@@H](CC[N+]12CCC(C3CCCCC3)(CC1)CC2)c1ccc(Cl)c(Cl)c1)C(=O)c1cc(C(F)(F)F)cc(C(F)(F)F)c1`, the result in experiment [1], in experiment [2], in experiment [3], in experiment [4], in experiment [5] and in experiment [6] was inactive. For the same compound, the result in experiment [7], in experiment [8] and in [13] was inactive. In addition, the AC50 is 43.8 µM (active) in [11] and 9.54 µM (active) in experiment [12].
As to `Oc1ccc2ccccc2c1`, the AC50 in experiment [1] was 38.2 µM (active); in [2], 47.3 µM (active); in experiment [4] it was 10.3 µM (active); in experiment [7], 10.4 µM (active); in [14], 12.9 µM (active); in experiment [9], 50.2 µM (active). In addition, the AC50 in [11] was 3.13 µM (active); in experiment [13], 33.6 µM (active). For the same compound, the result in [3], in experiment [5], in experiment [6], in experiment [8], in experiment [10] and in [12] was inactive.
Turning to `O=C(O)c1ccccc1-n1cc(C(=O)O)c(=O)c2cc(Nc3c(F)cc(F)cc3Cl)c(Cl)cc21`, the result in experiment [1], in [2], in experiment [3], in [4], in experiment [5] and in [6] was inactive. The compound was called inactive in [7], in [8], in experiment [10] and in experiment [13].
In the case of `CCOC(=O)O[C@H](C)OC(=O)c1ccc2c(c1)cc(C(=O)NC1CCN(C(C)C)CC1)n2Cc1cc(-c2ccc(Cl)s2)on1`, the AC50 was 47.6 µM (active) in experiment [1], 9.93 µM (active) in [11] and 2.11 µM (active) in [12]. Besides, the compound was called inactive in experiment [2], in experiment [3], in [4], in [5], in experiment [6] and in [7]. Besides, the outcome in experiment [15], in experiment [10] and in experiment [13] was inactive.
As to `O=C(O)Cc1cc(I)c(Oc2ccc(O)c(I)c2)c(I)c1`, the AC50 in experiment [1] was 0.089 µM (active); in experiment [14], 0.177 µM (active); in experiment [11], 0.32 µM (active). Further, the compound was called inactive in experiment [2], in [3], in [4], in [5], in experiment [6] and in experiment [7]. Further, the call in experiment [8], in experiment [10], in experiment [12] and in experiment [13] was inactive.
